Screening data deposited in PubChem BioAssay by National Center for Advancing Translational Sciences (NCATS).
HCV inh = qHTS Assay for Inhibitors of Hepatitis C Virus (HCV). Huh7.5.1 HCVcc-Cre infection, luciferase reporter, 44 h. Potency, µM (top dose mostly 41.8 µM), usual class: inhibitors. actives 3.4% (n = 340,000)
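Reporter virus HCVcc-Cre (~0.5 moi) infects cells exposed to compound; seeding density 1,000 cells/well with 4 h settling beforehand. Luminescence, 15 sec read, taken 44 h post-infection following a 15 min RT substrate incubation.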
NS1 function inh = qHTS Assay for Inhibitors of Influenza NS1 Protein Function; actives 0.4% (n = 270,000); Potency, µM (top dose mostly 46.1 µM); AID 2326, 2010; calls by dose curve; note: actives are rising curves; nearly all actives have a fitted effect of over 50% in size
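In this qHTS, NS1 from influenza A is expressed in budding yeast, where it slows growth. Cells are switched from glucose to 2% galactose medium (pH 6.0, -URA), treated with compound, and growth recovery is read at OD600.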
Vaccinia mCherry = qHTS for Stage-Specific Inhibitors of Vaccinia Orthopoxvirus: mCherry Reporter Primary qHTS; Vaccinia virus mCherry reporter infection, fluorescence; Potency, µM (series often up to 36.5 µM), usual class: inhibitors; actives 0.63% (n = 310,000); AID 720579, 2013; calls by dose curve; tested in A549 cells; note: nearly all actives have a fitted effect of over 35% in size
Pf growth 96h = Primary qHTS for delayed death inhibitors of the malarial parasite plastid, 96 hour incubation | P. falciparum luciferase reporter growth, 96 h | actives 6.9% (n = 320,000) | Potency, µM (top dose mostly 28.7 µM), hits mostly inhibitors
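Luminescence readout: decreased luciferase signal marks inhibited growth of reporter-expressing P. falciparum in infected red cells (2% hematocrit, 0.05% parasitemia final), exposed to compound two generations (96 h, 37 C, 5% CO2).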
Pf growth 48h = Primary qHTS for delayed death inhibitors of the malarial parasite plastid, 48 hour incubation; P. falciparum luciferase growth in erythrocytes, 48 h; Potency, µM (series often up to 28.7 µM), usual class: inhibitors; actives 5.9% (n = 310,000)
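Read-out is firefly luciferase luminescence from an integrated reporter in P. falciparum, so falling signal marks reduced parasite growth. Infected erythrocytes were at 2% hematocrit and 0.1% parasitemia (final) in Albumax-supplemented RPMI 1640.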
VACV Venus inh = qHTS for Stage-Specific Inhibitors of Vaccinia Orthopoxvirus: Venus Reporter Primary qHTS. Vaccinia virus Venus reporter expression, fluorescence. Potency, µM (doses to about 36.5 µM), hits mostly inhibitors. actives 0.46% (n = 330,000); calls by dose curve; tested in A549 cells; note: nearly all actives have a fitted effect of over 30% in size
Hits are given with their value; - = inactive; ? = inconclusive; . = no result given. The list is not random: actives were taken first. Their share in the collection is about 11%. Unless noted, calls come from the whole dose curve; as a rule, active = well fitted inhibition curve with a large enough effect; inconclusive = small, poorly fitted or top-dose-only effect, or another doubt; inactive = no such curve, though single readings can be large or run the other way.

SMILES	HCV inh	NS1 function inh	Vaccinia mCherry	Pf growth 96h	Pf growth 48h	VACV Venus inh
COc1cccc(Oc2cn[nH]c2-c2ccc(OC)cc2O)c1	11µM	-	?	.	8.3µM	?
COc1cccc(NC(=O)COc2coc(CN3CCN(c4ccccc4)CC3)cc2=O)c1	?	.	-	?	-	-
Cc1ccccc1OCc1nnc(SCC(=O)Nc2ccc3c(c2)OCO3)n1C	-	-	.	?	-	.
Cc1nc(Nc2ccc(Cl)c(Cl)c2)sc1C(=O)Nc1ccccc1	8.9µM	-	.	?	?	.
O=C(CC1C(=O)NCCN1CCCc1ccccc1)NCCc1ccccc1Cl (stereo not drawn)	-	-	.	?	13µM	.
Oc1cc(-c2ccccc2)c2ccccc2c1	?	-	-	12µM	?	-
CN(C)c1ccc(S(=O)(=O)NCC(=O)NCCOc2ccccc2F)cc1[N+](=O)[O-]	-	.	-	-	-	-
O=S(=O)(Nc1ccc(Br)cc1)N1CCOCC1	-	-	-	9.3µM	-	-
CC(C)C(c1nnnn1Cc1ccco1)N1CCN(C2CCCC2)CC1 (stereo not drawn)	-	?	-	-	-	-
COc1ccc(Oc2nc(-c3ccccc3)ncc2S(=O)(=O)c2ccccc2)cc1	?	-	.	?	14.7µM	-
COc1ccc(C[C@@H]2CN3C(=NC[C@@H]3C)N2C[C@H](C)NC(=O)c2ccc(C)c(Br)c2)cc1	-	-	-	2.62µM	8.28µM	-
COc1ccc2occ(C(=O)c3ccccc3)c2c1	-	.	-	-	-	-
CCN(CC)CCn1c2c(c(SCC(=O)Nc3ccc4c(c3)OCCO4)nc1=O)CCC2	-	.	-	2.1µM	?	-
COc1cc2c(-c3ccc4cc[nH]c4c3)c(-c3ccc(C#N)cc3)oc(=O)c2cc1OC	11µM	.	?	?	9.3µM	?
CC1=C(C(=O)N(C(C)C)C(C)C)CC(CC(=O)NCC2CCCCC2)C(=O)N1Cc1ccc(F)cc1 (stereo not drawn)	.	.	-	.	.	-
COc1ccc(C2=NOC(Cn3nc(C(=O)NCc4ccc(C)cc4)cc3-c3ccccc3)C2)cc1 (stereo not drawn)	8.9µM	.	-	10µM	10µM	-
COc1cc2ccnc(C=O)c2cc1OC	.	.	-	.	.	-
Cc1cc(/C=N/NC(N)=S)c(C)n1-c1ccc(Cl)cc1	?	-	.	-	?	.
COc1ccc(Cn2nnnc2CN2CCC(c3nc4ccccc4s3)CC2)cc1	25µM	-	.	-	12µM	.
COc1ccc(-c2oc3c(OC)c(OC)c(OC)c(O)c3c(=O)c2OC)cc1OC	10µM	-	?	3.3µM	?	?
COc1ccccc1Sc1nc(-c2ccccn2)ncc1OC	?	.	5.01µM	?	?	-
Cc1cc(C)c(S(=O)(=O)N2CCCCC2CCNC(=O)C(=O)NCC2CCCO2)c(C)c1 (stereo not drawn)	-	.	-	?	?	-
COc1cccc(C(=O)NN=C2CCCC2)c1	-	-	-	?	-	-
Cc1ccc(-c2nc(N/N=C/c3ccncc3)c3ccccc3n2)cc1	-	-	-	?	.	-
CCn1cc(C2=NOC(C(=O)Nc3ccc4c(c3)OCO4)C2)c(C)n1 (stereo not drawn)	?	-	-	0.522µM	?	-
O=C(Nc1ccccc1Oc1cccnc1)C1CCCN(Cc2ccc(F)cc2)C1 (stereo not drawn)	-	?	.	-	?	.
Cc1ccc(S(=O)(=O)NN2Cc3ccccc3C2=N)cc1	-	.	-	-	-	-
COC(=O)c1sc(-c2ccc(Cl)cc2)cc1NC(=O)COCC(=O)O	-	-	.	-	2.1µM	.
